Values joined by “and” are separate entries in the source; they are usually repeats but may differ in a detail not shown here. Identical values can stand only once. About 1,300 (0.54%) of roughly 240,000 compounds were called active. Roughly 1% stayed inconclusive and do not appear here. The call rests on the fitted dose curve; in most records, active means well fitted inhibition curve with a large enough effect; inconclusive means small, poorly fitted or top-dose-only effect; inactive means flat fitted curve, though single readings scatter. For the sample, actives were picked, then their nearest neighbours and some compounds at random. Where a structure was tested more than once in an assay, its records may differ in their call.
Target: ATP-dependent DNA helicase Q1 (Homo sapiens) (UniProt P46063)
Sequence (P46063 whole entry, looked up): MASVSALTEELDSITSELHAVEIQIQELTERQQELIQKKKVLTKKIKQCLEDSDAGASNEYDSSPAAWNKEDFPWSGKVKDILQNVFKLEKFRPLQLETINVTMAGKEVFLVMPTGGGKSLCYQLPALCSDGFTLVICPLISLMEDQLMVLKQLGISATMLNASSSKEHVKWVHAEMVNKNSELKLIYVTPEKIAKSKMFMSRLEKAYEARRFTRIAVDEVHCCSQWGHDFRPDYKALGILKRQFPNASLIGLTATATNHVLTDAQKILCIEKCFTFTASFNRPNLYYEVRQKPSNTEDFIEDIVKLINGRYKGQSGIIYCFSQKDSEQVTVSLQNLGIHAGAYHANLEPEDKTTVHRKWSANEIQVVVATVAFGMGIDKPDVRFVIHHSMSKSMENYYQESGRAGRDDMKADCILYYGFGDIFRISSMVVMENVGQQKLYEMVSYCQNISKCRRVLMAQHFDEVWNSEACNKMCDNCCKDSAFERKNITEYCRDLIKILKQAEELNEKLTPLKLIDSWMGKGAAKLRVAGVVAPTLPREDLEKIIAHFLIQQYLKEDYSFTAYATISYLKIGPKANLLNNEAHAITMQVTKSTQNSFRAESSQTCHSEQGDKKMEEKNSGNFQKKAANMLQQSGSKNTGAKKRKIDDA
Assay: qHTS Assay for Inhibitors of RecQ-Like Dna Helicase 1 (RECQ1); further: nearly all actives have a fitted effect of over 30% in size;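 on activity, negative = inhibition: plate controls were vehicle for no effect and no enzyme for full effect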
Details: RECQ1 DNA unwinding, red fluorescence kinetic read; series mostly up to 57.3 µM; activity, negative = inhibition: at the top concentration
Summary of the method: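 RECQ1T1 50 nM; forked duplex (20 bp + 30-nt ss tails) 200 nM, ATP 2 mM final; pH 8.0, 2 mM MgCl2, 2.5 ug/ml poly(dI-dC); 15 min compound preincubation; discontinuous kinetic read over 2 h at RT.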
Potency means the concentration at half of the fitted maximal effect.

activity, negative = inhibition, inactive:
COc1ccc(/C=N/NC(=O)c2ccncc2)cc1CN1CCCc2ccccc21 -10.1%, CCOC(=O)C(C)Sc1nnc(CSc2nc3nc(C)cc(C)n3n2)o1 (configuration not stated) -0.989%, CC12CCC(C(=O)N(c3cccc(Cl)c3)C1=O)C2(C)C (configuration not stated) 3.9%, O=C(CCCN1C(=O)/C(=C/c2ccco2)SC1=S)Nc1ccccc1 -20%, O=C(COC(=O)C12CC3CC(CC(C3)C1)C2)NCc1ccco1 -0.842%, O=P(O)(O)C(O)c1ccc2ccccc2c1 (configuration not stated) -4.2%, CC[C@H](C)[C@H](NC(=O)[C@H](Cc1ccc(O)cc1)NC(=O)[C@@H](NC(=O)[C@H](CCCN=C(N)N)NC(=O)[C@@H](N)CC(=O)O)C(C)C)C(=O)N[C@@H](Cc1cnc[nH]1)C(=O)N1CCC[C@H]1C(=O)N[C@@H](Cc1ccccc1)C(=O)O 14.2%, CCC(C)NC(=O)CSC1=Nc2ccccc2C2=NC(CCC(=O)NCc3ccco3)C(=O)N12 (configuration not stated) -4.68%, O=C(NN1C(=O)C2C(C1=O)C1C=CC2C12CC2)c1ccccc1Cl (configuration not stated) -3.11%, S=c1[nH]c2ccccc2c2ccccc12 -10.8%, Cc1ccc(C)c(SCc2nc3sc(C(=O)O)c(C)c3c(=O)[nH]2)c1 2.12%, CCN1C(=O)c2cccc3c(N)ccc1c23 -7.81%, O=C(NCc1ccccc1)C1=C[C@H](C2CC2)C[C@H](OCc2ccc(CO)cc2)O1 -0.989%, CCc1nnc(NC(=O)c2cccc(S(=O)(=O)N(C)c3ccc(OC)cc3)c2)s1 -3.08%, O=C(CCC(=O)c1cccs1)NCc1ccccc1 -7.98%, CCOP(=O)(OCC)C(Nc1cccc(C)c1)c1ccc(F)cc1 (configuration not stated) 7.05%, CC[C@H](C)[C@H](NC(=O)[C@@H](N)CCC(=O)O)C(=O)N[C@@H](CC(C)C)C(=O)N[C@@H](CC(=O)O)C(=O)N[C@H](C(=O)N1CCC[C@H]1C(=O)N[C@@H](CO)C(=O)N[C@H](C(=O)O)[C@@H](C)O)C(C)C -7.19%, Cn1cccc1/C=C1\SC(=O)N(CC(=O)Nc2ccc(F)cc2)C1=O -20.3%, CCOC(=O)c1ccc[n+](CC(=O)Nc2ccccc2OC(F)F)c1 -1.34%, c1ccc(CN2CCC(N=C3NN=C(c4ccc5c(c4)OCCO5)CS3)CC2)cc1 -3.29%, COC(=O)CCc1ccccc1S(=O)(=O)N(CCC(=O)OC)Cc1ccccc1 -5.73%, Cc1sc2nc(CSCC(=O)Nc3c(Cl)cccc3Cl)[nH]c(=O)c2c1C -7.69%, C[C@H]1CCC[C@@]2(C)CCCC[C@]12O -12%, Cc1ccc(NC(=O)CSc2nc(CSc3ccc(C)cc3)cc(=O)[nH]2)cc1 34.7%, COc1ccc(CC(N)C(=O)NC2C(O)[C@H](n3cnc4c(N(C)C)ncnc43)O[C@@H]2CO)cc1 (some centres not stated) -0.564%, CCOc1ccccc1/C=c1\sc2nc(-c3ccco3)nn2c1=O -5.09%, Cc1cccn2c(=O)c(/C=C3\SC(=S)N(CC(C)C)C3=O)c(NCCCOC(C)C)nc12 2.64%, CC(C)(C)N(Cc1ccccc1)C(=O)COC(=O)CCc1c[nH]c2ccccc12 -1.03%, NS(=O)(=O)c1ccc(NC(=O)COC(=O)CCc2c[nH]c3ccccc23)cc1 -1.44%, Oc1ccc(-c2c(-c3ccccc3)nn3c(C(F)(F)F)cc(C(F)(F)F)nc23)cc1 8.87%, CCOC(=O)Cn1c(=O)sc2cccc(Cl)c21 5.27%, Cc1ccc(Nc2c3c(nc4ccccc24)CCC3)cc1 -5.59%, O=[N+]([O-])c1cccc(Nc2c3ccccc3nc3ccccc23)c1 -1.8%, NCCCCC(N)C(=O)O (configuration not stated) -3.84%, O=C(NCc1ccccn1)c1cc(-c2ccccc2Cl)on1 -5.28%, CSc1ccccc1N1CCN(CCCCCC(=O)NC2CCCc3ccccc32)CC1 (configuration not stated) -8.54%, COc1ccc(NC(=O)Nc2ccc3nsnc3c2)cc1 -33.9%, H-EHIPA-OH -4.14%, Cc1cc(N(C)C)nc(Cl)n1 -18.3%, CCOCCOC(=O)C(C)Oc1ccc(Oc2ncc(C(F)(F)F)cc2Cl)cc1 (configuration not stated) -19.4%, CCC(C)(C)NC(=O)c1cc([N+](=O)[O-])ccc1N1CCCCC1 -6.6%, CCc1nnc(NC(=O)c2sc3nc(C)cc(COC)c3c2N)s1 -2.43%, CCCN1CCC(=O)N(C(CSc2ccc(C)cc2)Cc2ccccc2)CC1 (configuration not stated) -7.14%, C=CCNC(=S)NNC(=O)c1cc(Cl)ccc1OC -9.23%, O=C(O)c1cccc(N2C(=O)Nc3ccccc3N2O)c1 -9.45%, COc1ccc(C(CCN2CCOCC2)c2c(OC)cc(OC)c3c2OC(=O)CC3c2ccc(OC)cc2)cc1 (configuration not stated) -5.93%, Cc1noc(C)c1-c1ccc2ncnc(NCc3ccc4[nH]ccc4c3)c2c1 17.6%, CC[C@H](C)[C@H](NC(=O)[C@H](CCCNC(=N)N)NC(=O)[C@H](CCCNC(=N)N)NC(=O)[C@H](CC(C)C)NC(=O)[C@H](Cc1ccccc1)NC(=O)CNC(=O)CNC(=O)[C@@H](N)Cc1ccc(O)cc1)C(=O)N[C@@H](CCCNC(=N)N)C(=O)N1CCC[C@H]1C(=O)N[C@@H](CCCCN)C(=O)N[C@@H](CC(C)C)C(=O)N[C@@H](CCCCN)C(=O)N[C@@H](Cc1c[nH]c2ccccc12)C(=O)N[C@@H](CC(=O)O)C(=O)N[C@@H](CC(N)=O)C(=O)N[C@@H](CCC(N)=O)C(=O)O -6.92%, CCOC(=O)C(CC)/C(C)=N\NC(=O)c1cccc(C)c1 (configuration not stated) 3.83%, COc1cccc(C(=O)Nc2c3c(nn2-c2cccc(C)c2C)CS(=O)(=O)C3)c1OC -0.603%, O=C(CSC1=Nc2ccccc2C2=NC(CC(=O)NCc3ccco3)C(=O)N12)NCc1ccco1 (configuration not stated) 9.12%, Cc1ccc(-n2nc3c(c2NC(=O)c2ccc4c(c2)OCO4)CSC3)c(C)c1 0.297%, O=c1cc(-c2ccc(O)cc2)oc2c([C@@H]3O[C@H](CO)[C@@H](O)[C@H](O)[C@H]3O)c(O)cc(O)c12 -22.9%, CCCCCOC(=O)NCCOC(=O)Nc1ccc(C(=O)OCC)cc1 -10.1%, COc1ccc(C2/C=C\CN(Cc3ccco3)C(C)C(=O)N2Cc2ccc(F)cc2)cc1 (configuration not stated) -12.4%, C[C@@H]1O[C@@H](OC[C@H]2O[C@@H](Oc3cc(O)c4c(c3)O[C@H](c3ccc(O)c(O)c3)CC4=O)[C@H](O)[C@@H](O)[C@@H]2O)[C@H](O)[C@H](O)[C@H]1O -12.6%, CCOC(=O)CC1C(=O)NCCN1C(=O)COc1ccc(Br)cc1C (configuration not stated) -8.2%, O=c1cc(CCl)nc2scc(-c3ccccc3)n12 -7.89%, CN(C)S(=O)(=O)Oc1ccccc1C(=O)Nc1ccccc1Cl 2.71%, Cc1ccc(S(=O)(=O)N2CCC(=O)N([C@H](COCc3ccccc3)Cc3ccccc3)CC2)cc1 -4.94%, COc1ccc(Cl)cc1C(=O)NNC(=S)NC1CCCC1 21.4%, CCCn1c(C(O)c2ccc(OCC)cc2)nc2ccccc21 (configuration not stated) -5.82%, O=c1ccn([C@@H]2O[C@H](COP(=O)(O)OP(=O)(O)OP(=O)(O)O)[C@@H](O)[C@H]2O)c(=O)[nH]1 6.8%, Cc1cc(=O)[nH]c(SCC(N)=O)c1C#N -0.259%, Cc1ccc(NC(=O)CSc2nnc(CNC(=O)c3ccccc3F)o2)cc1 -3.3%

Potency, inactive and 25.1 µM (active):
Nc1ccc2c3c(cccc13)C(=O)NC2=O

Potency, inactive and 28.2 µM (active):
CCCCCC(O)c1cccc(OCc2ccc3ccccc3n2)c1 (configuration not stated)

Potency, inactive:
NC(=O)COC(=O)/C=C/c1ccc2ccccc2n1, CNc1nnc(-c2ccco2)s1, O=C(Nc1cc(C(=O)Nc2ccc(S(=O)(=O)O)cc2)cc(C(=O)Nc2ccc(S(=O)(=O)O)cc2)c1)Nc1cc(C(=O)Nc2ccc(S(=O)(=O)O)cc2)cc(C(=O)Nc2ccc(S(=O)(=O)O)cc2)c1

Potency, active:
C=CCn1c(=S)[nH]c2scc(-c3ccco3)c2c1=O 31.6 µM, Oc1ccc(O)c2c(O)cccc12 3.98 µM, O=C(N/N=C/c1sc(N2CCCCC2)nc1-c1cccs1)c1cccnc1 10 µM, CC12CCC(C(=O)N(NC(=O)c3ccccc3O)C1=O)C2(C)C (configuration not stated) 39.8 µM, O=C(CSc1ccc(-c2ccco2)nn1)NCc1ccc2c(c1)OCO2 28.2 µM, CS(=O)(=O)c1ccc2c(c1)SC1=NC(=O)/C(=C/c3ccco3)C(=N)N12 28.2 µM, CC(=O)c1ccc(S(=O)(=O)N2CCN(C(=O)/C=C/c3ccc4ccccc4n3)CC2)cc1 25.1 µM, Cc1ccccc1NC(=O)CN1C(=O)N/C(=C\c2cccn2-c2cccc(C(=O)O)c2)C1=O 14.1 µM, COc1ccc(NC(=O)CSc2nc(NS(=O)(=O)c3ccc(C)cc3)cc(=O)[nH]2)cc1 35.5 µM, O=c1cc(-c2ccc(O)c(O)c2)oc2cccc(O)c12 25.1 µM, O=C(c1cc2c(s1)CCC2)N1CCN(c2ccccc2)CC1 11.2 µM, CN(C(=O)COC(=O)c1cc(-c2ccco2)nc2ccccc12)C1CCS(=O)(=O)C1 (configuration not stated) 14.1 µM, CCCCOC(=O)c1ccc(NC(c2ccc(C)cc2)P(=O)(OC)OC)cc1 (configuration not stated) 17.8 µM, Cc1ccc(N=C2NC(=O)/C(=C/C=C/c3ccco3)S2)cc1C 22.4 µM, O=C(NCc1ccccc1)C1=C[C@@H](C2CCCCC2)C[C@@H](OCc2ccc(CO)cc2)O1 15.8 µM, O=C(N/N=C/C=C/c1ccco1)c1cccs1 35.5 µM, CC(=O)Nc1ccc(Nc2c3ccccc3nc3ccccc23)cc1 14.1 µM, O=C1c2ccccc2C(=O)N1Cc1cc(-c2ccccc2Cl)no1 31.6 µM

outcome, inactive:
COc1ccc(-c2ccc(OC)c(C3C4C=CCC(C)C4C(=O)N3Cc3ccccc3)c2)cc1C (configuration not stated), Cc1c(-c2cccc(Cl)c2)nc2ccccc2c1C(=O)OCC(=O)N(C)C1CCS(=O)(=O)C1 (configuration not stated), O=[N+]([O-])c1ccccc1S(=O)(=O)Nc1cccc2cccnc12, O=C(NNC(=O)c1cc2c(s1)CCCC2)c1ccccc1, Cc1nnnn1/C(=C\c1ccccc1)C(=O)OCC(=O)N1CC2(C)CC1CC(C)(C)C2 (configuration not stated), O=C(N/N=C/c1c(Cl)[nH]c2ccccc12)c1sc2ccccc2c1Cl, CC(=O)Nc1ccc(S(=O)(=O)N2N=NC3C2C2CC4C3(CN(C(=O)OC(C)(C)C)S4(=O)=O)O2)cc1 (configuration not stated), CN1[C@H]2CC(OC(=O)[C@@H](CO)c3ccccc3)C[C@H]1[C@H]1O[C@H]12 (some centres not stated), CCOC(=O)C1=NOC(Cn2cc(C(C)=O)c(=O)[nH]c2=O)C1 (configuration not stated), COC(=O)c1ccc([C@@H](O)[C@H](C)C(=O)CC(=O)OC(C)(C)C)cc1, O=C1C[C@@H](c2ccc3ccccc3c2)N1S(=O)(=O)c1ccccc1[N+](=O)[O-], COc1ccc(-c2ccc(C3C4C=CCCC4(C)C(=O)N3Cc3ccccc3)c(F)c2)cc1OC (configuration not stated), Cc1ccc(-c2cc(C(=O)N/N=C/C=C/c3ccco3)c3ccccc3n2)cc1C, CC1=C(/C=C/C(C)=C/C=C/C(C)=C/C=C/C=C(C)/C=C/C=C(C)/C=C/C(=O)[C@]2(C)C[C@@H](O)CC2(C)C)C(C)(C)C[C@H](O)C1, CCC1=NN2C(=N)/C(=C/c3cc(C)n(-c4ccccc4)c3C)C(=O)N=C2S1, COc1ccc(NC(=O)COc2ccc(C(=O)OCC(=O)N(C)C3CCS(=O)(=O)C3)cc2OC)cc1 (configuration not stated), O=C(NCc1ccccn1)[C@]1(C(F)(F)F)C[C@H](CCc2ccccc2)CCCO1, NCCC(=O)c1ccccc1N, Cc1ccc(CNC(=O)C2(C(F)(F)F)C/C(=C\Cc3ccccc3)CCCO2)o1 (configuration not stated)

— PubChem BioAssay AID2549 (National Center for Advancing Translational Sciences (NCATS), 2010)
